Measured values: PubChem BioAssay

Assays:
[1] = NFkB reporter suppression in cystic fibrosis bronchial cells – cell-based, uHTS hits, panel, cytotoxicity readout, dose response (AID 624344); details: CF bronchial epithelial cells, PAF-induced NFkB reporter inhibition, with PAF, run 1; at 79 µM (top of the series) unless noted
[2] = as above; details: CF bronchial epithelial cells, PAF-induced NFkB reporter inhibition, with PAF, run 2; at 79 µM (top of the series) unless noted

## Cc1cccc(NS(=O)(=O)c2ccc(-c3cnc(C4CC4)o3)cc2)c1C
[1]
  inhibition: 105%
[2]
  inhibition: 107%

## O=C(Oc1ccc(F)cc1C(=O)/C=C/c1cccs1)c1cccc([N+](=O)[O-])c1
[1]
  inhibition: 49.3%
[2]
  inhibition: 40.3%

## CCOc1ccc(Nc2ncnc3ccc([N+](=O)[O-])cc23)cc1
[1]
  inhibition: 102%
[2]
  inhibition: 107%

## COc1ccc(-c2cc(NC=O)c3ncc(-c4cc(OC)c(OC)c(OC)c4)n3c2)cc1
[1]
  inhibition: 50.1%
[2]
  inhibition: 53.5%

## Cc1cccc(N2CCN(C(=O)CCn3c(=S)[nH]c4cc5c(cc4c3=O)OCO5)CC2C)c1 (configuration not stated)
[1]
  inhibition: 109%
[2]
  inhibition: 93.9%

## O=C(NCc1nc(-c2ccc(C(F)(F)F)cc2)no1)Nc1cc(Cl)cc(Cl)c1
[1]
  inhibition: 97.9%
[2]
  inhibition: 114%

## CNC(=O)c1ccc(NC(=O)C2CCN(c3ncnc4sc(C)c(C)c34)CC2)cc1
[1]
  inhibition: 85.3%
[2]
  inhibition: 72%

## CCOc1ccc(-n2cc(-c3ccccc3)c3c(N4CCOCC4)ncnc32)cc1
[1]
  inhibition: 112%
[2]
  inhibition: 102%

## COc1ccc(/C=N/Nc2nc(-c3cccnc3)nc3ccccc23)cc1OC
[1]
  inhibition: 108%
[2]
  inhibition: 96.6%

## COc1ccccc1[C@]1(C)ON(c2ccccc2C(F)(F)F)C1=O
[1]
  inhibition: 105%
[2]
  inhibition: 109%

## C=CC[C@]12CC=CC(=O)[C@@]1(O)O[C@H](c1ccc(OC)c(OC)c1)[C@H]2C
[1]
  inhibition: 110%
[2]
  inhibition: 87.5%

## C[C@H]1Cn2cnc(C(=O)Nc3cccc(Cl)c3)c2C(=O)N1
[1]
  inhibition: 105%
[2]
  inhibition: 104%

## CCNC(=O)C1(C)CCCN(Cc2ccc(-c3ccccc3)o2)C1 (configuration not stated)
[1]
  inhibition: 94%
[2]
  inhibition: 74.8%

## COc1ccc(OC)c(Nc2ncnc3ccc(Br)cc23)c1
[1]
  inhibition: 98.3%
[2]
  inhibition: 97.5%

## CCc1ccc(Nc2n[n+](-c3ccccc3)c(-c3c(Cl)cccc3Cl)s2)cc1
[1]
  inhibition: 116%
[2]
  inhibition: 101%

## CC(=O)c1c(C)n(-c2ccc(C)cc2C)c2ccc(O)cc12
[1]
  inhibition: 106%
[2]
  inhibition: 64%

## COc1cc(C(=O)Nc2nnc(-c3sccc3C)s2)cc(OC)c1OC
[1]
  inhibition: 47.9%
[2]
  inhibition: 89.3%

## CCOc1ccc(C(C(=O)NCC2CCCO2)N(Cc2cccs2)C(=O)c2snc(C(N)=O)c2N)cc1 (configuration not stated)
[1]
  inhibition: 99.5%
[2]
  inhibition: 92.5%

## CN(c1ncnc(N)c1[N+](=O)[O-])C1CCCCC1
[1]
  inhibition: 115%
[2]
  inhibition: 102%

## N#Cc1ccsc1NC(=O)c1ccc(Cl)c([N+](=O)[O-])c1
[1]
  inhibition: 74%
[2]
  inhibition: 101%

## NC(=O)c1sc2nc3c(c(-c4ccco4)c2c1N)CCCC3
[1]
  inhibition: 114%
[2]
  inhibition: 101%
